Test results from article PMC11062922 (Nature Chemical Biology, 2023).
Like-named read-outs stand apart in the source and are kept apart here.

Columns and labels:
Set-up in all cases: species or system human, MV4-11 + K-562 + COLO205 + SK-N-BE2 + OVCAR-8
MAPK14 = conditions: read-out: apparent Kd; compound concentrations:100 nM and 1000 nM (sheet 'Samples'); n = 1
PIK3C3 = conditions: read-out: apparent Kd, n = 1
STK16 = conditions: read-out: apparent Kd; compound concentrations:100 nM and 1000 nM (sheet 'Samples'); n = 1
PI4KB = conditions: read-out: apparent Kd, compound concentrations: 100 nM and 1000 nM (sheet 'Samples'), n = 1
TGFBR2 = conditions: read-out: apparent Kd; compound concentrations: 100 nM and 1000 nM (sheet 'Samples'), CATDS: 0.45581202141121302; n = 1
PIK3CB = conditions: read-out: apparent Kd, n = 1
PIK3CA = conditions: read-out: apparent Kd, n = 1
PIK3CD = conditions: read-out: apparent Kd, n = 1
TESK2 = conditions: read-out: apparent Kd, compound concentrations: 100 nM and 1000 nM (sheet 'Samples'), n = 1
PIM2 = conditions: read-out: apparent Kd, n = 1
PIM3 = conditions: read-out: apparent Kd, compound concentrations: 100 nM and 1000 nM (sheet 'Samples'), n = 1
PI4KA = conditions: read-out: apparent Kd, compound concentrations: 100 nM and 1000 nM (sheet 'Samples'), n = 1
PIK3CG = conditions: read-out: apparent Kd; compound concentrations: 100 nM and 1000 nM (sheet 'Samples'), CATDS: 0.14675867951409499; n = 1
PRKDC = conditions: read-out: apparent Kd; compound concentrations: 100 nM and 1000 nM (sheet 'Samples'), CATDS: 0.12241161716625901; n = 1
PRKD1 = conditions: read-out: apparent Kd; compound concentrations:100 nM and 1000 nM (sheet 'Samples'); n = 1
PRKD2 = conditions: read-out: apparent Kd; compound concentrations:100 nM and 1000 nM (sheet 'Samples'); n = 1
PRKD3 = conditions: read-out: apparent Kd; compound concentrations:100 nM and 1000 nM (sheet 'Samples'); n = 1
PKN3 = conditions: read-out: apparent Kd; compound concentrations: 100 nM and 1000 nM (sheet 'Samples'), CATDS: 0.47947466272848499; n = 1
PDGFRB = conditions: read-out: apparent Kd; compound concentrations: 100 nM and 1000 nM (sheet 'Samples'), CATDS: 0.36710217729011002; n = 1
PDXK = conditions: read-out: apparent Kd; compound concentrations: 100 nM and 1000 nM (sheet 'Samples'), CATDS: 1; n = 1
[1] = compound concentrations:100 nM and 1000 nM (sheet 'Samples')
[2] = compound concentrations: 100 nM and 1000 nM (sheet 'Samples'), CATDS: 1

Nc1n[nH]c2ncc(-c3ccccc3)cc12 [SB-517081_KCGS]
potency estimated from few doses (MAPK14): 1.59 µM
potency estimated from few doses (PIK3C3; [1]): 1.32 µM
potency estimated from few doses (STK16): 1.63 µM

COC(=O)C(NC(=O)NC1CCN(c2ccnc(Nc3ccc(F)cc3)n2)C1)c1ccccc1 (centres unmarked) [GSK1379712_KCGS]
potency estimated from few doses (PI4KB; CATDS: 0.55367516713285103): 0.946 µM
potency estimated from few doses (TGFBR2): 1.4 µM

CSc1nn2c(=O)cc(N3CCOCC3)nc2n1Cc1cccc(Cl)c1Cl [GSK2347225A]
potency estimated from few doses (PIK3C3; compound concentrations: 100 nM and 1000 nM (sheet 'Samples'), CATDS: 0.39036921617708198): 0.041 µM
potency estimated from few doses (PIK3CB; compound concentrations: 100 nM and 1000 nM (sheet 'Samples'), CATDS: 0.69525432072765503): 0.0115 µM

CC(C)c1ccc(O)cc1Nc1ccnc2ccc(C(F)(F)F)cc12 [GW482059X]
potency estimated from few doses (PIK3CA; compound concentrations: 100 nM and 1000 nM (sheet 'Samples'), CATDS: 0.44189081373448802): 0.239 µM
potency estimated from few doses (PIK3CD; compound concentrations: 100 nM and 1000 nM (sheet 'Samples'), CATDS: 0.57570605535332697): 0.139 µM

Cc1ccccc1Cn1ccn2c(=O)cc(N3CCOCC3)nc12 [GSK2269905A]
potency estimated from few doses (PIK3CB; compound concentrations: 100 nM and 1000 nM (sheet 'Samples'), CATDS: 0.94535386241692498): 0.0419 µM
potency estimated from few doses (TESK2; CATDS: 0.33988229357461403): 1.41 µM

COc1cccc(-n2ncc3c(N/N=C/c4cccc(F)c4)ncnc32)c1 [GW817394X]
potency estimated from few doses (PIK3CA; [2]): 0.237 µM

COc1cc(Nc2nccc(N3CCC(NC(=O)Nc4cc(C)ccc4C)C3)n2)cc(OC)c1OC (centres unmarked) [GSK1379762_KCGS]
potency estimated from few doses (PIM2; [2]): 1.94 µM

Cl.O=S1CCN(Cc2ccc(-c3ccc4ncnc(Nc5ccc(OCc6ccccc6)c(Cl)c5)c4c3)o2)CC1 [GW583373A]
potency estimated from few doses (PIK3CA; [1]): 0.213 µM

Cc1c(Cn2c(C)nn3c(=O)cc(N4CCO[C@H](C)C4)nc23)cccc1C(F)(F)F [GSK2373690A]
potency estimated from few doses (PIK3CB; [1]): 0.0061 µM

CCSc1ccc(-c2nc3n(c2-c2ccncc2)CCC3)cc1.CCSc1ccc(-c2nc3n(c2-c2ccncc2)CCC3)cc1.Cl.Cl [SKF-106164-A2]
potency estimated from few doses (PIM3; CATDS: 1): 1.3 µM

CN(C)S(=O)(=O)c1cc(-c2ccc3nccc(-c4cccc(S(N)(=O)=O)c4)c3c2)cnc1N [GSK1669921A]
potency estimated from few doses (PI4KA; CATDS: 0.112986099678868): 1.3 µM
potency estimated from few doses (PIK3CA; compound concentrations: 100 nM and 1000 nM (sheet 'Samples'), CATDS: 0.37789009746554098): 0.023 µM
potency estimated from few doses (PIK3CB; compound concentrations: 100 nM and 1000 nM (sheet 'Samples'), CATDS: 0.12770502550951299): 0.777 µM
potency estimated from few doses (PIK3CD; compound concentrations: 100 nM and 1000 nM (sheet 'Samples'), CATDS: 0.59190161407117303): 0.00962 µM
potency estimated from few doses (PIK3CG): 0.466 µM
potency estimated from few doses (PRKDC): 0.92 µM

Cc1cc(-c2ccc3c(c2)CC[C@@H](N[C@@H](C)c2ccccc2)C3)cnc1N.Cc1cc(-c2ccc3c(c2)CC[C@@H](N[C@@H](C)c2ccccc2)C3)cnc1N.Cl.Cl [GW412617A]
potency estimated from few doses (PIM3; CATDS: 0.55054057410094004): 1.02 µM
potency estimated from few doses (TESK2; CATDS: 0.45795860987145298): 1.47 µM

COc1ccc(Nc2nccc(N3CCC(NC(=O)c4cccc(NC(C)=O)c4)C3)n2)cc1 (centres unmarked) [GSK1379732A]
potency estimated from few doses (PIK3CD; [2]): 0.141 µM

Cc1cccc(-c2nc(Nc3ccc4c(cnn4C)c3)c3ccccc3n2)n1 [GW876731X]
potency estimated from few doses (PIK3CD; [1]): 0.158 µM
potency estimated from few doses (PRKD1): 0.0928 µM
potency estimated from few doses (PRKD2): 0.0267 µM
potency estimated from few doses (PRKD3): 0.0328 µM

O=C1Nc2ccc(I)cc2C1=Cc1cc(Br)c(O)c(Br)c1 [GW305074X_KCGS]
potency estimated from few doses (PIM2; [1]): 2.09 µM

CN(C1=C(c2ccccc2)C(=O)NC1=O)c1ccccc1 [SB-334860]
potency estimated from few doses (PIK3CD; [1]): 0.175 µM

CN(C)CCOc1ccc(-c2cc(-c3ccc(Cl)c(O)c3)c(-c3ccncc3)[nH]2)cc1.CN(C)CCOc1ccc(-c2cc(-c3ccc(Cl)c(O)c3)c(-c3ccncc3)[nH]2)cc1.Cl.Cl [SB-684387-B]
potency estimated from few doses (PI4KA; CATDS: 0.33665131532266801): 1.06 µM
potency estimated from few doses (PIK3CA; compound concentrations: 100 nM and 1000 nM (sheet 'Samples'), CATDS: 0.97128160740856295): 0.016 µM

Nc1c(C(=O)c2cccc(C(O)(CO)CO)c2)cnn1-c1ccc(F)cc1 [RO3201790-000]
potency estimated from few doses (PI4KB; CATDS: 0.52236122392279105): 0.888 µM
potency estimated from few doses (PKN3): 1.05 µM

O=C(NCCNc1ccnc(Nc2ccc(F)cc2)n1)Nc1ccccc1F [GSK1379880A]
potency estimated from few doses (PDGFRB): 1.45 µM
potency estimated from few doses (PIK3CA; compound concentrations: 100 nM and 1000 nM (sheet 'Samples'), CATDS: 0.78372192939813501): 0.233 µM

CCn1c(-c2ccoc2)nc2cnccc21 [SB-733887]
potency estimated from few doses (PDXK): 1.74 µM
